Source: PubChem BioAssay
INS promoter inh: TRM-6 insulin promoter activity inhibition; TRM-6 cells (human fetal islet line), insulin promoter-eGFP reporter, imaging; reporter expression induced with tamoxifen; inhibition, % at 2 µM; 130,000 tested, 0.9% active;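 active = inhibition above the mean plus 3 SD, with well images judged a real hit on visual review, cut at about 60% in these data, passing the limit was not always enough; inconclusive = inhibition over the cutoff but images rejected on review; inactive = inhibition not above the cutoff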
Insulin prom up: MIN6 insulin promoter up-regulation; MIN6 insulin promoter-GFP reporter, high-content imaging; active compounds read high; z-score at 5 µM; 190,000 tested, 0.3% active; AID 1625;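 active = z-score above 3 at 5 µM with at least 500 cells counted in the well; inconclusive = wells under 500 cells, flagged as cytotoxic or low count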
PERK inhibitor: inhibitors of human PERK kinase | CHO PERK-DD fusion, SEAP luminescence translation reporter | Q9NZJ5 | AID 1416 | inhibition, % at 5.6 µM | 220,000 tested, 0.17% active;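 active = inhibition above the mean inhibition of all tested compounds plus 3 SD, set separately per screening campaign, cut at about 2.9% in these data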;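 note: PERK kinase domain activated by AP20187 dimerizer at 100 nM; 0% = DMSO with dimerizer and 100% = rapamycin at 8.4 µM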
Autophagy HCS: autophagy modulation, high-content screen; MEF GFP-LC3 puncta imaging; test concentration mostly 10 µM; calls only at 10 µM (by protocol); 190,000 tested, 0.98% active; AID 463193;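 active = percentage of spot-positive cells more than 3 SD above its plate mean, without a fluorescence outlier flag or 80% toxicity; inconclusive = no clear call, values can overlap the other calls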;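 note: spot-positive cell cutoff set from DMSO-treated cells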
eIF4E-4G inh: blocks eIF4E binding to eIF4G | P63073+Q04637 | TR-FRET eIF4E-eIF4GI(517-606) binding, 2 h | inhibition, % at 21.7 µM | 220,000 tested, 0.37% active;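 active = inhibition above about 30%, limit read from the data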;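 note: 0% = full FRET control wells and 100% = background wells lacking eIF4GI fragment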
Numbers without * were called inactive; i = inactive; ? = inconclusive; nt = no result given; + = active, no number; [ ] = another dose, or the depositor's remark. Most compounds without a hit are left out; they make up all but 2% or so of the library.

SMILES	INS promoter inh	Insulin prom up	PERK inhibitor	Autophagy HCS	eIF4E-4G inh
Cc1nn(CC(=O)Nc2sc3c(c2C#N)CCC(C(C)(C)C)C3)c(C)c1[N+](=O)[O-] (centres undefined)	9	0.41	3.0*	i	3
Cc1ccc(N=c2c([N+](=O)[O-])nn(-c3ccccc3)n2O)c(C)c1	14	-0.32	-1	i	1
CCN1CC=C2C(C1)C(c1ccc(Cl)s1)C(C#N)=C(N)C2(C#N)C#N (centres undefined)	-54	nt	-1	+	2
COc1cccc(-c2nn(C)c3sc(C(=O)NCc4ccc5c(c4)OCO5)cc23)c1	nt	-0.23	0	i	-2
CCN(CC)S(=O)(=O)c1ccc(C(=O)Nc2cc3oc4ccccc4c3cc2OC)cc1	-8	-0.61	0	+	11
O=C(Oc1c(Cl)cc(Cl)c2cccnc12)c1ccco1	68*	0.24	0	i	1
CC(C)CSc1nc2ccccc2[nH]1	nt	-0.18	0	i	0
CCOc1ccc(-c2cc(CCCC(=O)NCCc3ccccc3)no2)cc1	75*	nt	0	i	-12
c1ccn2cc(-c3ccc4c(c3)OCCO4)nc2c1	71*	0.52	-1	i	7
CC(=O)Nc1ccc(NC(=O)Nc2cc(C)cc(C)c2)cc1	nt	-0.41	3.6*	nt	-8
CCOC(=O)CSc1nc(C2CC2)cc(-c2ccc(F)cc2)c1C#N	nt	-0.31	1	i	1
COc1ccc(OCC(=O)N(C)Cc2ccccc2)cc1	nt	-0.28	-1	+	2
Cc1cc(C)c2nc(SCC(=O)N3CC(=O)Nc4ccccc43)c(C#N)cc2c1	-152	nt	0	+	-32
Clc1ccc(CSc2nnnn2-c2ccc3c(c2)OCO3)c(Cl)c1	-50	0.18	1	i	0
CCN(C)c1ccc(/C=N\n2nnnc2N)cc1	-25	0.02	1	+	2
CC(=O)c1ccc(NC(=O)C2Cc3ccccc3CN2C(=O)c2ccccc2)cc1 (centres undefined)	nt	0.13	1	i	2
CC(C)c1ccc(CN2CCC(C(=O)NCc3cccnc3)CC2)cc1	25	0.43	-1	i	75*
O=C(COC(=O)c1cnccn1)c1cccc([N+](=O)[O-])c1	nt	0.48	2	nt	4
O=c1c2ccc([N+](=O)[O-])c3cccc(c32)c2nc3ccccc3n12	nt	0.31	0	+	-7
COc1cccc(C(=O)CN2C(=O)C(C)(C)Oc3ccc(C(=O)N4CCCCCC4)cc32)c1	-44	3.6*	-2	i	-2
Cc1cc2c(NC(=O)CC(C)(C)CC(=O)O)cccc2nn1	nt	-0.46	1	nt	1
COc1ccccc1-n1c(SCC(=O)Nc2cc(C)on2)nc2c(c1=O)SCC2	-61	-0.5	0	+	-4
Cc1ccccc1C(=O)Nc1cccc(C(=O)N/N=C/c2cc(Cl)cc([N+](=O)[O-])c2O)c1	nt	-0.93	1	i	36*
CCN1/C(=C/c2ccc3cc(C)ccc3[n+]2CC)Sc2cc(C)c(C)cc21	nt	?	0	+	10
CC(=O)Nc1ccc(NC(=O)CN(c2cccc([N+](=O)[O-])c2)S(C)(=O)=O)cc1	-6	0.82	0	i	-3
SMILES	INS promoter inh	Insulin prom up	PERK inhibitor	Autophagy HCS	eIF4E-4G inh
Cn1cccc1CC(=O)N/N=C/C=C/c1ccco1	-87	0.86	-1	i	7
CCC(=O)Nc1ccc(/C(C)=N/NC(=O)c2c(-c3ccccc3Cl)noc2C)cc1	35	0.17	0	i	-5
C=CCNC(=O)c1onc(CSc2ccc(F)c(F)c2)c1C(=O)O	8	1.9	3.1*	i	4
CC(=O)Nc1ccc(NC(=O)COC(=O)c2c3c(nc4ccccc24)CCN(Cc2ccccc2)C3)cc1	nt	-0.84	0	+	3
COC(=O)c1nnn(-c2nc(N3CCOCC3)nc(N3CCOCC3)n2)c1C	nt	0.76	0	i	6
COc1nc(N/N=C/c2ccc(-c3ccccc3[N+](=O)[O-])o2)nc(N2CCOCC2)n1	36	0.63	0	i	-7
COc1ccc2nc(C)cc(N3CC(C)OC(C)C3)c2c1 (centres undefined)	91*	-0.07	-1	i	-4
N#Cc1ccc(C(=O)CSc2n[nH]c(=O)n2-c2cccnc2)cc1	nt	1	0	nt	5
Cc1ccc(S(=O)(=O)c2cccc(S(=O)(=O)N3CCCC3)c2)cc1S(=O)(=O)N1CCCC1	-26	3*	-1	i	0
Nc1c(C(=O)Nc2ccccc2F)sc2nc(Cc3ccccc3)cc(C(F)(F)F)c12	16	nt	0	+	-38
COc1cc2c(cc1NC(=O)/C=C/c1ccccc1)oc1ccccc12	-6	-0.55	1	+	1
O=C(Nc1ccccc1N1CCOCC1)c1cc(Br)c(Br)s1	nt	1.1	1	i	-3
COc1cc2c(cc1OC)-c1nncn1C(C)(C)C2	nt	3.8*	2	i	1
O=c1cc(CCl)nc2sc3ccccc3n12	nt	0.28	2	i	40*
COC(=O)C(NC(=O)CSc1nc(N)cc(=O)[nH]1)c1ccccc1 (centres undefined)	nt	0.21	1	i	-2
CCCCn1c2nc3ccccc3nc2c2c(=O)n(CCC)cnc21	34	0.42	1	i	-7
CCCCN1C(=O)C(O)(CC(=O)c2ccccn2)c2ccccc21 (centres undefined)	17	0.61	1	i	-1
Cc1cc(=O)[nH]c2ccccc12	45	-0.38	2	i	4
COC(=O)/C=C/C(=O)N1CCN(c2ccccc2C)CC1	40	1.7	1	i	42*[fluorescence artefact?]
CCOc1cc(C(=O)Nc2ccc3c4c(cccc24)C(=O)N3CC)cc(OCC)c1OCC	1	0.35	-1	i	59*
O=S1(=O)C=C(Sc2nc3ccccc3s2)c2ccccc21	nt	-0.19	1	+	5
Cn1c(=O)n(C)c2cc(NC(=O)COc3ccc(Cl)cc3)ccc21	-11	3*	0	i	-1
CCN(CC)C(=O)c1c2c(nc3ccccc13)-c1ccccc1CC2	-41	0.12	-1	i	9
Nc1cc2nc[nH]c2cc1N	-57	0.36	1	i	36*
CSC1=NCCN1S(=O)(=O)c1ccc(C)cc1	79*	0.08	1	i	9
Cc1c2c(nc3c(C)cccc13)OC(C)C2 (centres undefined)	-13	0.15	0	+	-1
CC(NC(=O)/C(C#N)=C1\N=C(NC(=O)c2cccs2)c2ccccc21)c1ccccc1 (centres undefined)	-79	4*	0	i	9
CCCCCCCCCCCCOC1OC(CO)C(O)C(O)C1NC(C)=O (centres undefined)	45	0.44	1	i	18
CCC(C(=O)Nc1cccc(C(=O)O)c1C)c1ccccc1 (centres undefined)	-12	-0.79	3.5*	i	1
O=c1c2cccc3c(N4CCOCC4)ccc(c32)c2nc3ccccc3n12	nt	9.8*	nt	nt	nt
